Reference: PubChem BioAssay (NCI)
About 83,000 compounds went through this panel and 20% of them were active in at least one assay; those are over-represented in the sample as a whole.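 Percent growth is the endpoint: 0 to 100 indicates growth inhibition (40 means 60% inhibition), 0 means no net growth, and negative values indicate cell death.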 Unmarked numbers belong to inactive results. Calls of active or inactive are those of the source. Rule for the calls: active = growth percent below 10; inactive = the rest.

Experiments:
Experiment in all cases: NCI-60 one-dose screen, 48 h (100 = growth as untreated, 0 = no growth, -100 = all killed)
Settings in all cases: 10 µM unless noted
SR leukemia = tested on: SR leukemia
RPMI-8226 leukemia = tested on: RPMI-8226 leukemia
OVCAR-8 ovarian = tested on: OVCAR-8 ovarian
OVCAR-5 ovarian = tested on: OVCAR-5 ovarian
OVCAR-4 ovarian = tested on: OVCAR-4 ovarian
SK-OV-3 ovarian = tested on: SK-OV-3 ovarian
IGROV1 ovarian = tested on: IGROV1 ovarian
OVCAR-3 ovarian = tested on: OVCAR-3 ovarian
HS 578T breast = tested on: HS 578T breast
NCI/ADR-RES ovarian = tested on: NCI/ADR-RES ovarian
T-47D breast = tested on: T-47D breast
BT-549 breast = tested on: BT-549 breast
MDA-MB-435 melanoma = tested on: MDA-MB-435 melanoma
SW-620 colon = tested on: SW-620 colon
MCF7 breast = tested on: MCF7 breast
HCT-116 colon = tested on: HCT-116 colon
KM12 colon = tested on: KM12 colon
HCC-2998 colon = tested on: HCC-2998 colon

Structure (SMILES) | growth (SR leukemia) | growth (RPMI-8226 leukemia) | growth (OVCAR-8 ovarian) | growth (OVCAR-5 ovarian) | growth (OVCAR-4 ovarian) | growth (SK-OV-3 ovarian) | growth (IGROV1 ovarian) | growth (OVCAR-3 ovarian) | growth (HS 578T breast) | growth (NCI/ADR-RES ovarian) | growth (T-47D breast) | growth (BT-549 breast) | growth (MDA-MB-435 melanoma) | growth (SW-620 colon) | growth (MCF7 breast) | growth (HCT-116 colon) | growth (KM12 colon) | growth (HCC-2998 colon)
COc1ccc(CNc2c3ccccc3nc3ccccc23)cc1F | 4.85% (active) | -5.78% (active) | 29.4% | 36.9% | 26.1% | 48.1% | 15.8% | 52.2% | 45.5% | 20.8% | 35% | 49.5% | 7.6% (active) | 16.6% | 2.34% (active) | 12.3% | 32.8% | –
COc1cc(/C=C/c2cc(/C=C/c3ccc(O)c(OC)c3)n(C(=O)Nc3ccc(F)c(Cl)c3)n2)ccc1O | 1.44% (active) | -11.3% (active) | -44% (active) | 0.879% (active) | 9.26% (active) | -31.2% (active) | 4.57% (active) | -26.4% (active) | -12.9% (active) | 12% | 2.29% (active) | -24.2% (active) | -25.9% (active) | 2.03% (active) | 2.06% (active) | 2.15% (active) | 0.0776% (active) | –
c1ccc(-c2ccc(-c3ccccc3)[nH]2)cc1 | 96.1% | 79.7% | 101% | 104% | 75.8% | 107% | 85.8% | 106% | 100% | 96.4% | 89.6% | 99.8% | 97.9% | – | 85.9% | 92.7% | 97% | –
CCN(CC)C(=O)O/N=C(/C)c1ccccc1 | 104% | 105% | 93.3% | 103% | 80.7% | 111% | 126% | 109% | 123% | 103% | 110% | – | 104% | 106% | 97.1% | 104% | 102% | 104%
COc1cc(CN(CCC(O)N2CCCC2=O)Cc2ccc3c(c2)OCO3)cc(OC)c1OC (stereo not given) | 86.3% | 98.7% | 100% | 98.5% | 108% | 102% | 95% | 105% | 103% | 103% | 96% | 101% | 103% | 108% | 96.8% | 92.4% | 105% | –
CN1CCCN(CCNc2nccc(-c3c(-c4cccc(O)c4)nc4sccn34)n2)S1(=O)=O | 13.9% | 81.7% | 60.1% | 80.6% | 51.5% | 15.5% | 13.7% | 60.6% | 54.3% | 102% | 60.7% | 62.9% | 11% | 71% | 74.1% | 21.2% | 64.8% | –
CN(C)CC(=O)c1ccc2cc(Br)c3ccccc3c2c1 | 13.4% | 46.9% | 57.9% | 83.7% | 72.2% | 69.7% | 38.5% | 85.8% | 55.4% | 72.8% | 37.1% | 60.2% | 83.6% | 54.7% | 63.6% | 49.3% | 63.7% | –
COc1ccccc1CNCCCN1C(=O)c2ccc3c4c(ccc(c24)C1=O)C(=O)N(CCCOCCCCOCCCN)C3=O | 7.67% (active) | -5.62% (active) | -14.6% (active) | -55.9% (active) | -97.1% (active) | 25.3% | -51.8% (active) | -95% (active) | 19.1% | -8.07% (active) | -56.8% (active) | 27.4% | -84.6% (active) | – | -69.6% (active) | -68.7% (active) | -59% (active) | -53.5% (active)
CC(C)OC1OC(OC(C)C)C(OC(C)C)OC1OC(C)C (stereo not given) | 100% | 94.5% | 94.4% | 102% | 88.9% | 113% | 93.9% | 99.5% | 101% | 105% | 115% | 102% | 110% | 96.2% | 103% | 88.5% | 95.2% | –
C[C@@H]1CC2C3CCC4=CC(=O)C=C[C@]4(C)[C@@]3(Cl)[C@@H](O)C[C@]2(C)[C@@]1(OC(=O)c1ccco1)C(=O)CCl (stereo not given in full) | 54.6% | 55.9% | 53% | 83.1% | 67.7% | 54.1% | 76.3% | 89.3% | 67.2% | 39.9% | 97.1% | 27.9% | 73.4% | – | 58.9% | 57.4% | 76.9% | 75.9%
CCOC(=O)Cn1c(-c2nonc2NC(=O)c2ccccc2F)nc2ccccc21 | 10.8% | 40.6% | 38.8% | 75% | 90.8% | 75% | 46.3% | 56.7% | 73.1% | 55.7% | 75.6% | – | 49.3% | 38.5% | 37% | 22.9% | 41.1% | 33.3%
Cc1ccccc1Nc1n[nH]c(Cc2ccccc2)n1 | 99.7% | 93.8% | 98.1% | 111% | 112% | 105% | 107% | 106% | 98.9% | 106% | 101% | 105% | 107% | 102% | 99.1% | 99.9% | 101% | –
CCn1c(Cc2ccccc2Nc2c(Cl)cccc2Cl)nnc1SCC(=O)Nc1cccc(OC)c1 | 87.1% | 63.2% | 89.8% | 82.9% | 78.7% | 85.4% | 67% | 96% | 72% | 86.1% | 58.9% | 98.8% | 93.4% | 85.3% | 84% | 66.5% | 88% | –
C=C1C[C@@]2(C)C(CC[C@]3(C)C2CC=C2C4CC(C)(C)C[C@@H](OC(=O)/C(C)=C\C)[C@]4(C(=O)O)CC[C@]23C)C(C)(C)C1=O (stereo not given in full) | -0.663% (active) | -15.6% (active) | 15% | 7.88% (active) | 39.4% | 86.2% | 1.07% (active) | -16.8% (active) | 51.3% | 9.03% (active) | -11.3% (active) | -19.7% (active) | -12.4% (active) | – | 8.17% (active) | -78.5% (active) | 3.05% (active) | -79.9% (active)
COc1ccc(C(=O)O)cc1.[Ag] | 60.1% | 103% | 105% | 104% | 117% | 114% | 110% | 99.7% | 96.1% | 99.5% | 92.6% | – | 95.3% | -61.9% (active) | 100% | 94.5% | 87% | 104%
O=C(Nc1ccncc1)C(=O)c1cn(S(=O)(=O)c2cccc(Cl)c2F)c2ccccc12 | 20% | 50.2% | 82.1% | 101% | 65.4% | 97.3% | 70.9% | 74.7% | 84.7% | 59.3% | 74.2% | 62.1% | 8.25% (active) | 59.6% | 35.2% | 31.3% | 63.1% | –
c1cn2cc(-c3ccc4ncn(C5CCCCC5)c4c3)nc(-c3ccc4c(c3)ncn4C3CCCCC3)c2n1 | 2.47% (active) | -37.9% (active) | -24.1% (active) | -24% (active) | 2.84% (active) | -71.9% (active) | -41.9% (active) | -85.2% (active) | 3.4% (active) | 1.11% (active) | -17.7% (active) | -48.9% (active) | -73% (active) | – | -3.78% (active) | -61.4% (active) | -61.1% (active) | -93.4% (active)
Cc1nc(N)nc2c1CCC(Nc1ccccc1)S2 (stereo not given) | 59.2% | 113% | 103% | 100% | 114% | 109% | 111% | 108% | 103% | 104% | 101% | – | 101% | 102% | 104% | 97% | 110% | 104%
